SF-1 inh – blocks the human nuclear receptor SF-1 | CHO-K1 Gal4-SF-1 LBD luciferase reporter | inhibition, % at 10 µM | 0.55% of 65,000 active | AID 525;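 active means inhibition above the mean inhibition of all tested compounds plus 3 SD, cut at about 48% in these data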;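 further: 0% = SF-1 transfected cells with DMSO and 100% = mock-transfected cells lacking SF-1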
Target sequence (Q13285 whole entry, looked up, the tested form may be a part): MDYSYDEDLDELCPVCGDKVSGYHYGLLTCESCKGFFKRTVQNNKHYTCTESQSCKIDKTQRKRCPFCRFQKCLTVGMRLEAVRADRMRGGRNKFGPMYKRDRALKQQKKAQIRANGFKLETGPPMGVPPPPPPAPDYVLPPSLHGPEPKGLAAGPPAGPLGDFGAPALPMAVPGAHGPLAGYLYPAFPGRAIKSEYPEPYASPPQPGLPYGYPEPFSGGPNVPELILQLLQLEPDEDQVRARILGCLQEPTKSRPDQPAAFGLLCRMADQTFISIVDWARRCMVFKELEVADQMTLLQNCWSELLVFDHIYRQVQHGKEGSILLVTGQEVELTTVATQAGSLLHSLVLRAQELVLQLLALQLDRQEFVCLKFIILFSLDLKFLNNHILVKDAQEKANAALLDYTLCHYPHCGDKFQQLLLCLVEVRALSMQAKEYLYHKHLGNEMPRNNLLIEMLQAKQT
The depositor's hits bear a star. Many of the other results were omitted from the sample, so hits are more common in it than they were.

What do the screens show for `Cc1ccc(SCc2cc(=O)n3[nH]cnc3n2)cc1`?
SF-1 inh: 3.2

Results for COc1cc2ccccc2cc1C(=O)Nc1cccnc1 ?
SF-1 inh: -49.5

What do the screens show for `CCOC(=O)c1cnc2c(-c3ccccc3)cnn2c1N`?
SF-1 inh: -52.4

How did CCc1ccc(C(=O)NCc2cccs2)s1 do in these assays?
SF-1 inh: -70.5

What do the screens show for `CC(C)(C)NC(=O)CSc1nnc(Cc2ccc3c(c2)OCO3)n1C1CCCCC1`?
SF-1 inh: 5.7

How did CCOC(=O)CNc1nc(OCC#N)nc(N2CCOCC2)n1 do in these assays?
SF-1 inh: 3.1

How did Cc1nc2nc(-c3ccccc3)cn2nc1C do in these assays?
SF-1 inh: 54.7*

Results for O=C(NCc1nnc(SCC(=O)N2CCC(Cc3ccccc3)CC2)o1)c1ccccc1F ?
SF-1 inh: -2.3

What do the screens show for `c1ccc2nc(-c3nc4ccccc4[nH]3)ccc2c1`?
SF-1 inh: 67.2*

How did COc1ccc(-n2c(N)c(C(=O)NCc3ccco3)c3nc4ccccc4nc32)c(OC)c1 do in these assays?
SF-1 inh: 6.4

How did COc1cccc(-c2nnc(SCC(=O)N3CCCC3=O)n2-c2ccccc2)c1 do in these assays?
SF-1 inh: -2.6

Results for Cc1cccc(-n2ncc3c(N4CC(C)CC(C)C4)ncnc32)c1 (stereo not drawn) ?
SF-1 inh: -50.7

How did CCOc1ccc(-n2cc(C(=O)N3CCN(C)CC3)c3cc(OC)c(OC)cc3c2=O)cc1 do in these assays?
SF-1 inh: -2.7

Results for Cc1ccc(C)c(N2CCN(C(=O)CCCn3c(=S)[nH]c4cc5c(cc4c3=O)OCO5)CC2)c1 ?
SF-1 inh: 22.5

How did COc1cccc(NC(=O)N2CCN(c3cccc(C)c3)C(C)C2)c1 (stereo not drawn) do in these assays?
SF-1 inh: -2.2

Results for c1ccc(-c2noc(-c3ccc4ccccc4c3)n2)nc1 ?
SF-1 inh: 91.4*

How did CCOc1ccc(NS(=O)(=O)c2ccc(SC)cc2)cc1 do in these assays?
SF-1 inh: 0.5

How did CC1=CC(=C2C(=O)c3ccccc3C2=O)C=C(C)O1 do in these assays?
SF-1 inh: -41.6

Results for Cc1cccc(-n2ncc3c(NCCCO)ncnc32)c1 ?
SF-1 inh: -67.4

Results for CN(C)c1ccc(-c2nn3c(-c4cccnc4)nnc3s2)cc1 ?
SF-1 inh: 4.1

How did c1coc(CNc2nc3sc4c(c3c3ncnn23)CCCC4)c1 do in these assays?
SF-1 inh: -6.9

What do the screens show for `O=C(Nc1ccccc1NC(=O)NC1CCCCC1)NC1CCCCC1`?
SF-1 inh: 83.9*

Results for Cc1onc(-c2ccccc2Cl)c1-c1nc(-c2ccccn2)no1 ?
SF-1 inh: -6.9

What do the screens show for `COc1ccc(NC(=O)c2ccco2)c(NC(=O)Cc2cccs2)c1`?
SF-1 inh: -6.6

What do the screens show for `O=C(/C=C\Nc1ccccn1)c1ccc(Cl)cc1`?
SF-1 inh: 64.1*

How did CC(=O)CC1(O)C(=O)N(CN2CCN(c3ccccc3)CC2)c2ccccc21 (stereo not drawn) do in these assays?
SF-1 inh: -0.2

Results for COC(=O)c1cccc(C(=O)Nc2ccc(C)cc2)n1 ?
SF-1 inh: -49.5

How did FC(F)(F)C(F)(F)C(F)(F)c1nnc2ccc(N3CCOCC3)nn12 do in these assays?
SF-1 inh: 7.9

How did Cc1cccc(-n2ncc3c(N4CCOCC4)ncnc32)c1 do in these assays?
SF-1 inh: 64.6*

How did O=C(NCCCN1CCOCC1)c1csc2c1CCCC2 do in these assays?
SF-1 inh: 74.0*

How did COc1cc(-c2nnc3sc(-c4cccs4)nn23)cc(OC)c1OC do in these assays?
SF-1 inh: 15.8

What do the screens show for `CCCCNC(=O)c1nnn(-c2ccccc2)c1N`?
SF-1 inh: -66.6

Results for CC1CCc2nc(NC(=O)c3ccco3)sc2C1 (stereo not drawn) ?
SF-1 inh: 63.6*

What do the screens show for `Cc1ccc(-c2csc3n[nH]c(=S)n23)cc1`?
SF-1 inh: -0.2

Results for COC(=O)CCCC(=O)Nc1ccc(Cl)c(Cl)c1 ?
SF-1 inh: -10.8

What do the screens show for `CCc1nc2oc3ccccc3c(=O)c2c(=O)n1-c1ccccc1`?
SF-1 inh: -70.7

Results for CC(C)c1nc2oc3c(N4CCNCC4)ncnc3c2c2c1CCC2 ?
SF-1 inh: -14.7

Results for CCOP(=O)(c1c(F)c(F)c(F)c(F)c1F)C1(O)CCCCC1 (stereo not drawn) ?
SF-1 inh: 0.4

Results for O=C(CCCC(=O)N(CC(=O)NC1CCCCC1)Cc1ccc2c(c1)OCO2)Nc1ccccn1 ?
SF-1 inh: 5.9

How did O=C(Nc1ccc(N2CCOCC2)c(Cl)c1)c1ccc(Br)o1 do in these assays?
SF-1 inh: -66.6

What do the screens show for `CCOC(=O)C1CCN(c2cc(=O)n(C3CCCCC3)c(=O)[nH]2)CC1`?
SF-1 inh: -12.5

How did Cc1nc(N2CCN(c3ccccc3)CC2)[nH]c(=O)c1Cc1cccc2ccccc12 do in these assays?
SF-1 inh: 52.0*

What do the screens show for `CCOC(=O)c1c(C)nc(-c2ccccc2)nc1N`?
SF-1 inh: -58.5

How did COC1Cc2ccccc2N(C(=O)N2CCN(CCO)CC2)c2ccccc21 (stereo not drawn) do in these assays?
SF-1 inh: 0.0

What do the screens show for `CCN1C(=O)c2cccc3c(S(=O)(=O)NC(Cc4c[nH]c5ccccc45)C(=O)O)ccc1c23` (stereo not drawn)?
SF-1 inh: 15.8

How did O=C(CCc1nc(-c2ccccc2F)no1)NCCc1ccccc1Cl do in these assays?
SF-1 inh: -2.1

What do the screens show for `COCCNC(=O)c1c[nH]c2ccc(OC)cc2c1=O`?
SF-1 inh: -9.1

Results for COc1nc(OC)nc(N2CCC(C(=O)NCC3CCCCC3)CC2)n1 ?
SF-1 inh: -7.9

How did Cc1ccc(NC(=O)C2CCCN(c3ncccn3)C2)cc1F (stereo not drawn) do in these assays?
SF-1 inh: -67.3

Results for COc1cccc(-c2nc(-c3ccccc3)no2)c1 ?
SF-1 inh: 9.4

Results for Cc1ccc(S(=O)(=O)N(CCO)c2cc3c(s2)CCCC3)cc1 ?
SF-1 inh: 29.5

What do the screens show for `O=C1C2CC=CCC2C(=O)N1c1n[nH]c(Cc2ccccc2)n1` (stereo not drawn)?
SF-1 inh: 1.4

What do the screens show for `O=c1oc2ccccc2c(N2CCCCC2)c1CN1CCCCC1`?
SF-1 inh: 8.2

How did Cc1ccc(-c2noc(CCCC(=O)N3CCOCC3)n2)cc1 do in these assays?
SF-1 inh: 2.1

What do the screens show for `CN(Cc1nc(-c2ccccn2)no1)S(=O)(=O)c1ccc(Cl)cc1`?
SF-1 inh: -4.1

What do the screens show for `O=c1cc(NCC2CCCO2)[nH]c(=O)n1-c1ccc(Cl)cc1` (stereo not drawn)?
SF-1 inh: -7.9

How did Cc1ccccc1NC(=O)N1CCCC(c2nc(-c3ccc(C(C)C)cc3)no2)C1 (stereo not drawn) do in these assays?
SF-1 inh: 51.3*

What do the screens show for `CCOc1ccc(-c2noc(CCC(=O)O)n2)cc1`?
SF-1 inh: 53.2*

Results for CCN1C(=S)SC(=O)C1=C1C=C(C)N(CCOC)C(C)=C1 ?
SF-1 inh: 5.9

Results for COc1cccc(CN(Cc2cccnc2)S(=O)(=O)c2ccc(-n3cnnn3)c(C)c2)c1 ?
SF-1 inh: 3.6

Results for CCOC(=O)CCNC(=O)Nc1ccc2nc(C)n(Cc3cccc(Cl)c3)c(=O)c2c1 ?
SF-1 inh: 6.2

Results for COc1cccc(-c2nnc(SCC(=O)OC(C)C)n2N)c1 ?
SF-1 inh: 8.5

How did c1ccc(-c2noc(C3CCCCC3)n2)nc1 do in these assays?
SF-1 inh: -55.8

Results for CCCCN1CC(C(=O)NC2CCCCC2)CC1=O (stereo not drawn) ?
SF-1 inh: -0.2

Results for C=CCNC(=O)C1CCN(c2nc(C)cc(-c3ccccc3)n2)CC1 ?
SF-1 inh: -101.7

What do the screens show for `CS(=O)c1nc(-c2ccc(Br)cc2)cc(-c2ccccc2)c1C#N` (stereo not drawn)?
SF-1 inh: 61.1*

How did c1ccc(CN2CCN(c3ncnc4c3[nH]c3ccccc34)CC2)cc1 do in these assays?
SF-1 inh: 49.7*

High-throughput results as filed in PubChem.
